Assay results published in PubChem BioAssay (EPA / NIEHS).
Results filed as inconclusive are left out. Calls of active or inactive are those of the source. Rule for the calls: active = hit-call score of the fitted dose curve at least 0.9, where 1 is the maximum; inconclusive = response in the unintended direction; inactive = score below 0.9.

target: Androgen Receptor/SRC-1 Co-activator, AR (gene 367) (UniProt P10275); assay: OT_AR_ARSRC1_0960: Odyssey Thera (OT) 16-hour HEK293T Protein-Complementation Assay for Androgen Receptor/SRC-1 Co-activator (AID 2283353);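 note: actives raise the signal above DMSO so potency reflects increased AR and SRC-1 complex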
Procedure, shortened: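 Stable HEK293T line carries AR and SRC-1 each linked to a Venus fragment; chemicals are applied for 16 h, cells imaged at two wavelengths, and the 488 nm nucleus/cytoplasm ratio is taken as the signal, rising relative to DMSO.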

Sequence of Androgen Receptor/SRC-1 Co-activator, AR (gene 367) (P10275 whole entry, looked up, the tested form may be a part): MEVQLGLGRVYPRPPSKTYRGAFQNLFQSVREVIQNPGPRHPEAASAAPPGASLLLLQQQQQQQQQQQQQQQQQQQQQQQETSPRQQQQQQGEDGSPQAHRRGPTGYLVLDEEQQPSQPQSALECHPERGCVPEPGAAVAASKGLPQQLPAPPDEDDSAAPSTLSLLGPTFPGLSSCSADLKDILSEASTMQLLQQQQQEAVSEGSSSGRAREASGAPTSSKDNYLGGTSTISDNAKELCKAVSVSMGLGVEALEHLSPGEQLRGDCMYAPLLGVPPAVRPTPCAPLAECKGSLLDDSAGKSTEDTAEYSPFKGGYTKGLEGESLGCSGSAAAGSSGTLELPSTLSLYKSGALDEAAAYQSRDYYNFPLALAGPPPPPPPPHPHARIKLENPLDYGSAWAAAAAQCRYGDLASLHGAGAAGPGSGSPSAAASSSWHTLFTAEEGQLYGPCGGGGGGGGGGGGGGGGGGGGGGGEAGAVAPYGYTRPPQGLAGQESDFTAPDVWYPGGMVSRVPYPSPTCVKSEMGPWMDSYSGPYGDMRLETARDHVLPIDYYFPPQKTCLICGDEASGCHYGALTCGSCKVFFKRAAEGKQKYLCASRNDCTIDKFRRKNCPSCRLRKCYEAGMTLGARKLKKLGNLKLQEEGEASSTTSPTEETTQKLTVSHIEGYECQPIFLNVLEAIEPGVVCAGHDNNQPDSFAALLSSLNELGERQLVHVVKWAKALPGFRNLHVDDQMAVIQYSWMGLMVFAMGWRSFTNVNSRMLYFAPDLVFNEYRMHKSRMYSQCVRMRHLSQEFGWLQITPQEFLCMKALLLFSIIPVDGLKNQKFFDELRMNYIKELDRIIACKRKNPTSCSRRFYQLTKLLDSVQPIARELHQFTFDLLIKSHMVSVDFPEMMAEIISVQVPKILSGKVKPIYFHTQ

**Q.** How did the outcome turn out when `CC(=O)Nc1ccc(O)cc1` was run?
**A.** inactive

**Q.** For `CC(C)[C@@H]1CC[C@@H](C)C[C@H]1O`, which outcome is on record?
**A.** inactive

**Q.** With `O=C(c1ccccc1)c1ccccc1` as the molecule, how does the outcome read?
**A.** inactive

**Q.** Which outcome does the source give for `CC(O)COc1ccccc1` (stereo not given) here?
**A.** inactive

target: Androgen Receptor/SRC-1 Co-activator, AR (gene 367) (UniProt P10275); assay: OT_AR_ARSRC1_0480: Odyssey Thera (OT) 8-hour HEK293T Protein-Complementation Assay for Androgen Receptor/SRC-1 Co-activator (AID 2283354);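 note: hits raise the complementation signal above DMSO so AC50 marks enhancers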
Procedure, shortened: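 Split-Venus PCA, stable HEK293T, AR/SRC-1 fusions; 8 h exposure. Readout: 488nm N/C fluorescence ratio, ≥400 cells/image; fitted upward vs DMSO baseline.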

**Q.** With `CC(=O)Nc1ccc(O)cc1` as the molecule, how does the outcome read?
**A.** inactive

**Q.** How did the outcome turn out when `CC(C)[C@@H]1CC[C@@H](C)C[C@H]1O` was run?
**A.** inactive

**Q.** For `O=C(c1ccccc1)c1ccccc1`, which outcome is on record?
**A.** inactive

**Q.** With `CC(O)COc1ccccc1` (stereo not given) as the molecule, how does the outcome read?
**A.** inactive

target: Estrogen receptor beta (Homo sapiens) (UniProt Q92731); assay: OT_ER_ERbERb_0480: Odyssey Thera (OT) 8-hour HEK293T Protein-Complementation Assay for Estrogen Receptor-beta/-beta Homodimer (AID 2283357);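 note: active means signal gain over DMSO baseline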
Procedure, shortened: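 Homodimerization of ER-beta LBD measured by protein-fragment complementation in HEK293T; 8 h dosing; fixed, Draq5 counterstain; fluorescence intensity gain over DMSO baseline, positive fitting direction; laser scanning cytometry.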

Sequence of Estrogen receptor beta (Homo sapiens) (Q92731 whole entry, looked up, the tested form may be a part): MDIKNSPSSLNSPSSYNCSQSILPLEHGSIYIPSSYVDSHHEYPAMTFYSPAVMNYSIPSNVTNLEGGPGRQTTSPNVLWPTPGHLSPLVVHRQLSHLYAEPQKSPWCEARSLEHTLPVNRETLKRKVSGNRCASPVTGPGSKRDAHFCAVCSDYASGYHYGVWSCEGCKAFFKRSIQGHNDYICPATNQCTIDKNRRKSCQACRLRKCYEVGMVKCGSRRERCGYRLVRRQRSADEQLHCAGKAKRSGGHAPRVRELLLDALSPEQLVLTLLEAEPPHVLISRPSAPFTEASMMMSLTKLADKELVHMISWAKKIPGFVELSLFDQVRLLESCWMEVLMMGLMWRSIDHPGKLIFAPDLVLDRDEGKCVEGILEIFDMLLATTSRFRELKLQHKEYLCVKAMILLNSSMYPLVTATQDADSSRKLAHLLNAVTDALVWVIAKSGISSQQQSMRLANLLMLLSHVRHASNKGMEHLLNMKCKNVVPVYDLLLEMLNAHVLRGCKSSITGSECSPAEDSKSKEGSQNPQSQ

**Q.** `c1cnc2c(c1)ccc1cccnc12` was tested. Which outcome did it give?
**A.** inactive

**Q.** How did the outcome turn out when `Cc1[nH]nc2c1N=C(c1ccccc1Cl)c1cc([N+](=O)[O-])ccc1N2` was run?
**A.** inactive

**Q.** How did the outcome turn out when `CC(=O)Nc1ccc(O)cc1` was run?
**A.** inactive

**Q.** With `CCCCCCCCCCCC(=O)O` as the molecule, how does the outcome read?
**A.** inactive

**Q.** `O=C1NS(=O)(=O)c2ccccc21` was tested. Which outcome did it give?
**A.** inactive

**Q.** `NS(=O)(=O)O` was tested. Which outcome did it give?
**A.** inactive

**Q.** `CC(C)[C@@H]1CC[C@@H](C)C[C@H]1O` was tested. Which outcome did it give?
**A.** inactive

**Q.** Which outcome does the source give for `O=S(=O)(O)c1ccccc1` here?
**A.** inactive

**Q.** How did the AC50 turn out when `C[C@]12CC[C@@H]3c4ccc(O)cc4CC[C@H]3[C@@H]1C[C@@H](O)[C@@H]2O` was run?
**A.** 0.552 µM (active)

**Q.** `Cc1cc(C(C)(C)C)c(O)c(C(C)(C)C)c1` was tested. Which outcome did it give?
**A.** inactive

**Q.** `O=C(CCCN1CCC(O)(c2ccc(Cl)cc2)CC1)c1ccc(F)cc1` was tested. Which outcome did it give?
**A.** inactive

**Q.** `CCC(C)c1ccccc1O` (stereo not given) was tested. Which outcome did it give?
**A.** inactive

**Q.** With `CCCCCCCCCCCCCCC` as the molecule, how does the outcome read?
**A.** inactive

**Q.** How did the outcome turn out when `CC(O)COc1ccccc1` (stereo not given) was run?
**A.** inactive

target: Retinoic acid receptor alpha (Homo sapiens) (UniProt P10276); assay: NVS_NR_hRAR_Antagonist: NovaScreen (NVS) Nuclear Receptor Binding Assay for human Retinoic Acid Alpha Receptor Antagonism (RAR) (AID 2283358)
Procedure, shortened: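 Read-out: time-resolved FRET binding signal, 2 h post-dose, cell-free extracted protein. Antagonism scored as signal loss versus DMSO negative control. Primary single-concentration screen at 25 uM in duplicate; concentration series for actives.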

Sequence of Retinoic acid receptor alpha (Homo sapiens) (P10276 whole entry, looked up): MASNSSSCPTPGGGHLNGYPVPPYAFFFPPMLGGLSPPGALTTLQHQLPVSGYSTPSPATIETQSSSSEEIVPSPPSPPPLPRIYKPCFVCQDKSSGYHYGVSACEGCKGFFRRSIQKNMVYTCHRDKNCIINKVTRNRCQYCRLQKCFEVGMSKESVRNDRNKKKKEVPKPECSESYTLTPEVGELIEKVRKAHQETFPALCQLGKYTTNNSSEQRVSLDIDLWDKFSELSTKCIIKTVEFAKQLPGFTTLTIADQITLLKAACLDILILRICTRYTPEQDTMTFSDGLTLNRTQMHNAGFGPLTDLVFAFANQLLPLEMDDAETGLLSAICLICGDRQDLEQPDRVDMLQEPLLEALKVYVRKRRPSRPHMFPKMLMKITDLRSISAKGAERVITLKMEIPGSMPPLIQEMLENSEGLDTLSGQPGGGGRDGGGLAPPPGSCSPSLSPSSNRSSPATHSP

**Q.** Which outcome does the source give for `O=C1NS(=O)(=O)c2ccccc21` here?
**A.** inactive

**Q.** `O=C1OC2(c3ccccc31)c1cc(I)c(O)c(I)c1Oc1c2cc(I)c(O)c1I` was tested. Which AC50 did it give?
**A.** 19.7 µM (active)

**Q.** With `CCCCCCCCCCCC` as the molecule, how does the AC50 read?
**A.** 3.51 µM (active)

target: human Peroxisome Proliferator-activated Receptor alpha (PPARa), PPARA (gene 5465) (UniProt Q07869); assay: NVS_NR_hPPARa: NovaScreen (NVS) Nuclear Receptor Binding Assay for human Peroxisome Proliferator-activated Receptor alpha (PPARa) (AID 2283359);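 note: activity means loss of TR-FRET signal versus DMSO baseline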
Procedure, shortened: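 TR-FRET signal measured at 1 h post-dosing; loss-of-signal versus DMSO negative control taken as activity. Extracted gene-protein, cell-free format. Initial single-point duplicates at 25 uM, then concentration-response retests.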

Sequence of human Peroxisome Proliferator-activated Receptor alpha (PPARa), PPARA (gene 5465) (Q07869 whole entry, looked up): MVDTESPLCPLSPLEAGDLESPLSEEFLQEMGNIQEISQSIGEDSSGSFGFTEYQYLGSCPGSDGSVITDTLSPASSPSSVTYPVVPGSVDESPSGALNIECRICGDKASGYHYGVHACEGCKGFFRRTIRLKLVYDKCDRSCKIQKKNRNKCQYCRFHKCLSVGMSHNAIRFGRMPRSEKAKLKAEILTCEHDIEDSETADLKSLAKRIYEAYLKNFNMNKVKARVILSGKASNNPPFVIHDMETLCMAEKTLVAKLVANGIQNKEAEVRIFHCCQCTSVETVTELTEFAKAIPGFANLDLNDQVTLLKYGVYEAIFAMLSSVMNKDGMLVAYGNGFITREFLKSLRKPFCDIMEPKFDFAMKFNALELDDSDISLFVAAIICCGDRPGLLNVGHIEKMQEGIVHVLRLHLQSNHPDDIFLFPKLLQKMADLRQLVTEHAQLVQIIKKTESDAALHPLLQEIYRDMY

**Q.** With `CCCCC(CC)C(=O)O` (stereo not given) as the molecule, how does the outcome read?
**A.** inactive

**Q.** Which outcome does the source give for `NCCN` here?
**A.** inactive

**Q.** `CCCCCCCCCCCC` was tested. Which AC50 did it give?
**A.** 7.45 µM (active)

target: PGR (gene 5241) (UniProt P06401); assay: NVS_NR_hPR: NovaScreen (NVS) Nuclear Receptor Binding Assay for human Progestron Receptor (PR) (AID 2283360);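 note: active means loss of bound radioligand signal versus DMSO baseline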
Procedure, shortened: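 Cell-free radioligand binding using receptor protein extracted from T47D cells, read by scintillation counting 18 hours after dosing. Loss of signal relative to DMSO baseline indicates displacement; primary screen single concentration 25 uM in duplicate, actives followed in concentration series.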

Sequence of PGR (gene 5241) (P06401 whole entry, looked up): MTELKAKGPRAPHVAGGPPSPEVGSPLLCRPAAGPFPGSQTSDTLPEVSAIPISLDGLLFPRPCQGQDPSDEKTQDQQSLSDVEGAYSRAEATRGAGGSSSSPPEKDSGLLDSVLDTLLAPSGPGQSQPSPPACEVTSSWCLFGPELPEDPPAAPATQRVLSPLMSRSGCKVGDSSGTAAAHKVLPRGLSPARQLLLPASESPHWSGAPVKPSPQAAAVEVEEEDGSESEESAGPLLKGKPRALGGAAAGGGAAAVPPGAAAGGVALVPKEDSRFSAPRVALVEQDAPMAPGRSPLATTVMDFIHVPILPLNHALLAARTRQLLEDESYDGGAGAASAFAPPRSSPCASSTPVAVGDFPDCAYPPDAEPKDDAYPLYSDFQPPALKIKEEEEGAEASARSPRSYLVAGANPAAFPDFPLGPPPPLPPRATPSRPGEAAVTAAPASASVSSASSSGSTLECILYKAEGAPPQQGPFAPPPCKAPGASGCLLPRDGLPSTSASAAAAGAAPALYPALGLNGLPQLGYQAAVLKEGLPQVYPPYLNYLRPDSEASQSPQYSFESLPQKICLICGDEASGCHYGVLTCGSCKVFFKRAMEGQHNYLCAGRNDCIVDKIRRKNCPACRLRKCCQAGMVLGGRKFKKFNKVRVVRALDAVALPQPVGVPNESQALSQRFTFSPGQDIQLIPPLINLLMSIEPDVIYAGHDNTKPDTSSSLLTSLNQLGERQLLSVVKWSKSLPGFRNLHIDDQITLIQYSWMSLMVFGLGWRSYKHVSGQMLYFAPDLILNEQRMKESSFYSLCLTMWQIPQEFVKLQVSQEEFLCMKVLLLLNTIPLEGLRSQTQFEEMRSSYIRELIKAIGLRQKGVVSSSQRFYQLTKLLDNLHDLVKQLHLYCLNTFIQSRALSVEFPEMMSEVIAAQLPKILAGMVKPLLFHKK

**Q.** `Clc1ccc(Nc2nnc(Cc3ccncc3)c3ccccc23)cc1` was tested. Which outcome did it give?
**A.** inactive

**Q.** With `C[C@]12CC[C@@H]3c4ccc(O)cc4CC[C@H]3[C@@H]1C[C@@H](O)[C@@H]2O` as the molecule, how does the AC50 read?
**A.** 35.4 µM (active)

**Q.** `CCCCCCCCCCCCCCC` was tested. Which outcome did it give?
**A.** inactive

**Q.** How did the outcome turn out when `c1cc[nH]c1` was run?
**A.** inactive

target: human Thyroid Receptor Alpha (TRa), THRA (gene 7067) (UniProt P10827); assay: NVS_NR_hTRa_Antagonist: NovaScreen (NVS) Nuclear Receptor Binding Assay for human Thyroid Receptor Alpha Antagonism (TRa) (AID 2283362)
Procedure, shortened: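 Cell-free AlphaLISA chemiluminescent binding read 1 h after dosing, antagonist mode; signal loss versus DMSO baseline. Primary screen in duplicate at 25 uM, then concentration series for actives.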

Sequence of human Thyroid Receptor Alpha (TRa), THRA (gene 7067) (P10827 whole entry, looked up): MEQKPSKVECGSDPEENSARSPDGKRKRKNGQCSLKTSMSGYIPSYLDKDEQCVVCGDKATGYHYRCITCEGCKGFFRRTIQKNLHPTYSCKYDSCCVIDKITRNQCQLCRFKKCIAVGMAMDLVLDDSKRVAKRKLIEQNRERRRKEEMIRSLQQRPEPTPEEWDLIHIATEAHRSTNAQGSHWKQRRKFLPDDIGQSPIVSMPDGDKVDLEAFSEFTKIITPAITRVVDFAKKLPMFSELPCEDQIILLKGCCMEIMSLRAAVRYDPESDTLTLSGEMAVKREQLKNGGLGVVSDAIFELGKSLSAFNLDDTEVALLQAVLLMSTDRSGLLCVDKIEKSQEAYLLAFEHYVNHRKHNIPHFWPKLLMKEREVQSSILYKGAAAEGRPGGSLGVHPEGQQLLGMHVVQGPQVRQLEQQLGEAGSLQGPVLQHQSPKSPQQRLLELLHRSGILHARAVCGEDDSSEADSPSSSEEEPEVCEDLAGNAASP

**Q.** How did the AC50 turn out when `c1cnc2c(c1)ccc1cccnc12` was run?
**A.** 0.241 µM (active)

**Q.** `Cc1[nH]nc2c1N=C(c1ccccc1Cl)c1cc([N+](=O)[O-])ccc1N2` was tested. Which outcome did it give?
**A.** inactive

**Q.** Which outcome does the source give for `CCCCC=O` here?
**A.** inactive

target: Glucocorticoid receptor (Homo sapiens) (UniProt P04150); assay: NVS_NR_hGR: NovaScreen (NVS) Nuclear Receptor Binding Assay for human Glucocorticoid Receptor (GR) (AID 2283363)
Protocol: NVS_NR_hGR is a biochemical, single-readout assay that uses extracted gene-proteins in a cell-free assay. Measurements were taken 16 hours after chemical dosing in a 96-well plate.NVS_NR_hGR is one of one assay component(s) measured or calculated from the NVS_NR_hGR assay. It is designed to make measurements of radioligand binding, a form of binding reporter, as detected with scintillation counting signals by Filter-based radiodetection technology.Data from the assay component NVS_NR_hGR was analyzed into 1 assay endpoint. This assay endpoint, NVS_NR_hGR, was analyzed in the positive analysis fitting direction relative to DMSO as the negative control and baseline of activity. Using a type of binding reporter, loss-of-signal activity can be used to understand changes in the binding as they relate to the gene NR3C1. Furthermore, this assay endpoint can be referred to as a primary readout, because the performed assay has only produced 1 assay endpoint. To generalize the intended target to other relatable targets, this assay endpoint is annotated to the nuclear receptor intended target family, where the subfamily is steroidal.
Binding assays used specific radioligands (tritiated, iodinated) with non-radioactive competitive displacement ligands in agonist or antagonist protocols (as indicated) and various reference compounds and inhibitors to titrate specific binding to receptors and transporters. Most enzyme assays (CYPs, kinases, phosphatases, proteases, HDACs) used recombinant protein and specific substrates (fluorescence mostly, some colorimetric and radioactive) and inhibitors, followed by a biochemical separation of substrate and product. All assays for the biochemical HTS were initially run in duplicate at a single concentration (10 uM for CYP450 assays and 25 uM for all others). […] Each assay was run with positive and negative controls, and concurrent controls on every plate. The follow-up (secondary) screen tested active chemical-pairs in concentration series, as well as a few additional assays not tested in the primary screen, some selected negative inactives, and several cases re-run in the concentration series for confirmatory purposes.

Sequence of Glucocorticoid receptor (Homo sapiens) (P04150 whole entry, looked up): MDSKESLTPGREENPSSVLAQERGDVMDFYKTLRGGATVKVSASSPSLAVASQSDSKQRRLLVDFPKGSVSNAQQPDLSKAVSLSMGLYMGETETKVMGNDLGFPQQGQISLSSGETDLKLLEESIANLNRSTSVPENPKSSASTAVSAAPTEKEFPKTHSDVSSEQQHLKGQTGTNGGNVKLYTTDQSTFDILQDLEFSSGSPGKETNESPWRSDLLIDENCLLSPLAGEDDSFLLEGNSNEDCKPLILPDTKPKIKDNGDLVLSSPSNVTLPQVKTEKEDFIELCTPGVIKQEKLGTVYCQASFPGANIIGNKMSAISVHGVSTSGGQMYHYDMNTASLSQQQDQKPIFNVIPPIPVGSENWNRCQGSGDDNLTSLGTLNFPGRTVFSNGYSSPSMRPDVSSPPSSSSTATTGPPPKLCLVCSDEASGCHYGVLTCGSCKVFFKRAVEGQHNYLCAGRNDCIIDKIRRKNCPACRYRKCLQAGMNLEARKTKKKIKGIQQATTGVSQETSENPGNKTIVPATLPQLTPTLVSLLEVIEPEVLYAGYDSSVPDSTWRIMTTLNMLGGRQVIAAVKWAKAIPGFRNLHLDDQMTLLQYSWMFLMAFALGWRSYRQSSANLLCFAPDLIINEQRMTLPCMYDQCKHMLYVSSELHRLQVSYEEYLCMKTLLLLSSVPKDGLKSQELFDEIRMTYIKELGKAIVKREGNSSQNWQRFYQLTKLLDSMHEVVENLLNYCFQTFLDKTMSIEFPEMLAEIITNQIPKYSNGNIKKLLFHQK

**Q.** `CC1=NN(c2ccccc2)C(=O)C1` was tested. Which AC50 did it give?
**A.** 45.7 µM (active)

**Q.** Which outcome does the source give for `C=CC(=C)CC/C=C(\C)CCC=C(C)C` here?
**A.** inactive

**Q.** `C[C@]12CC[C@@H]3c4ccc(O)cc4CC[C@H]3[C@@H]1C[C@@H](O)[C@@H]2O` was tested. Which outcome did it give?
**A.** inactive

**Q.** `CCCCCCCCCCCC` was tested. Which AC50 did it give?
**A.** 0.703 µM (active)

**Q.** `CCC(=O)O` was tested. Which AC50 did it give?
**A.** 0.202 µM (active)
